Measurements taken from ChEMBL document CHEMBL3988442, “University of Dundee, Small-Polar-MMV Screening Library” (2021).
Out of some 38,000 compounds screened, about 1,200 (3.2%) showed an effect of 50% or more. The median lay at about -58%. The list comes from a sample in which strong results are over-represented; it also holds similar structures and randomly drawn compounds.

The molecules below were run on Plasmodium falciparum (assay: Calibr Malaria Delayed Death Assay SOP). Conditions: concentration 4.99e-06 (unit not given; other assays of the set use mol/L).
Assay type: functional, organism-based
Design: scale not given: in the data most compounds retested in dose-response had high values

SMILES | Percent Effect [%]
Cc1ccc(S(=O)(=O)N2CCC(S(C)(=O)=O)CC2)cc1C | -5.803
Cn1cc(C(NCCc2ccccn2)c2cccc(F)c2)cn1 (stereo not drawn) | -2.846
COCC(O)CNC(=O)c1cc(COc2ccc3c(c2)CCCC3)on1 (stereo not drawn) | -3.069
FC(F)(F)c1cccc(OC2CCN(Cc3ncc[nH]3)CC2)c1 | -24.7
CC(C)NC(=O)N1CCN(C(=O)c2ccco2)CC2(CC(=O)N(C)C2)C1 (stereo not drawn) | -8.212
C[C@@H]1CN(S(=O)(=O)c2ccc(F)cc2Cl)C[C@]1(C)O | -40.08
Cl.NC(C(=O)N1CCSc2ccccc2C1)c1ccccc1 (stereo not drawn) | 59.31
NC(=O)C(NC1CCN(CC2CCCCC2)CC1)c1ccccc1 (stereo not drawn) | -76.74
Cc1cc(F)ccc1N1CCCC(NC(=O)CCCn2ccnc2)C1 (stereo not drawn) | -46.83
CC(c1nc(C2CC2)no1)N1CCN(CCN2CCCC2=O)CC1 (stereo not drawn) | -34.43
CN(C)C(=O)c1cnc2n1CCN(Cc1cccc(C#N)c1)C2.O=C(O)C(F)(F)F | -58.91
CN(C)C(=O)CN1CCOCC2(C1)CN(c1ncc(F)cn1)CCO2.O=C(O)C(F)(F)F (stereo not drawn) | -15.1
NCC1(c2cccc(C(F)(F)F)c2)CCCCC1 | -1.273
Cc1noc(C(C)C)c1C(=O)N1CCOCC1CC(=O)c1ccco1 (stereo not drawn) | -42.91
CC(C)COC[C@H]1CC[C@H]2[C@H](CCN2C(=O)c2ccncc2F)O1.O=C(O)C(F)(F)F | -129.5
Cn1cc(CN2CCn3cc(Cn4cccn4)nc3C2)cn1.O=C(O)C(F)(F)F | -116.7
COCCN(Cc1sccc1C)C(=O)C1CCCN(C(N)=O)C1 (stereo not drawn) | -77.34
Cc1cccc(N2CCN(C(=O)CNCCn3cc(C)cn3)CC2)c1 | -74.29
c1cnn(CC2CCN(c3nc(C4CC4)nc4c3CCNCC4)CC2)c1 | 90.7
O=C(CCc1ccccn1)NC1CCCN(C2Cc3ccccc3C2)C1 (stereo not drawn) | 9.867
CC(=O)N1CCOC2(CCCN(C(=O)c3ccc(Cl)cc3)C2)C1 (stereo not drawn) | -118.1
COc1ccccc1C1(CNc2nnc(C)c(C)c2C#N)CCOCC1 | 0.02654
Cc1noc2ncc(S(=O)(=O)N3CCCC(C)(C)CC3)cc12 | -55
CC(C)c1noc(CCNC(=O)N2CCN(c3cccs3)CC2)n1 | -17.65
CCc1ccc(C2c3nc[nH]c3CCN2Cc2nccn2CC)nc1 (stereo not drawn) | 89.79

SMILES | Percent Effect [%]
CC(C)n1ccnc1C1CCN(C(=O)c2ccccc2)CC1 | -13.68
Cc1ccc(CNC(CN2CCN(C)CC2)c2ccccc2)cc1C (stereo not drawn) | -112.6
CC(=O)N(c1ccc(F)cc1)c1nc(CN2CCCC2C(C)C)cs1 (stereo not drawn) | 89.73
CCN1CCC(CNCc2cc(C)ccc2OC)C1 (stereo not drawn) | 82.22
CCc1cnc(CN(C(C)=O)C2CCN(CCc3ccccn3)C2)o1 (stereo not drawn) | -120.8
COc1ncc(C(=O)N2CCC(c3nc(C)n4ccsc34)CC2)cn1 | -121.9
COc1ccc(C2CCCCCN2S(N)(=O)=O)cc1 (stereo not drawn) | -81.61
Cc1nn(C)c(C)c1CCC(=O)OCC(=O)N1CCc2sccc2C1 | -33.28
Cc1ccc(C(=O)N2CCOCC3(CCN(C4CCOCC4)C3)C2)o1.O=C(O)C(F)(F)F (stereo not drawn) | -106.4
COc1ccccc1C1(C(=O)NCCN2CCOCC2)CCOCC1 | -173.3
Cc1cc(C(=O)N2CCNC(=O)C2)c(C)n1Cc1ccccn1 | -70.27
Cc1nc(COC[C@@]23CCC[C@@H]2CN(Cc2nccs2)C3)cs1.O=C(O)C(F)(F)F | -17.19
Cc1cccc(-c2nc(N)nc3c2CN(C(=O)c2ccncn2)C3C)c1 (stereo not drawn) | -72.66
COCCCn1c(CN2CCCCO2)cnc1S(=O)(=O)C1CCCC1 | -131.1
CC(C)N1Cc2c(C(=O)N3CCN(C)CC3)nn(C)c2C1 | -111.4
Cn1cccc1C(=O)N1CCN(Cc2cccnc2)c2ncccc2C1.O=C(O)C(F)(F)F.O=C(O)C(F)(F)F | -59.69
Cc1ccccc1-n1cc(-c2ccnc(NC(CO)C(C)C)n2)cn1 (stereo not drawn) | 25.15
CC(C)Nc1nc(-c2ccccc2)nc2c1CCN(C(=O)C1CC1)CC2.O=C(O)C(F)(F)F | 24.24
Cc1ccc(C)c(OC2CCN(C(=O)NCC(=O)N3CCCC3)CC2)c1 | -83.87
CNc1cc(C)nc(NCc2cc(C)cc3c(C)c(C)[nH]c23)n1 | 91.83
CCN1CCN(c2ccc(F)cc2C(C)NCc2ccccn2)CC1 (stereo not drawn) | 85.11
CN(CCc1ccccn1)C(=O)C(O)c1ccc(Br)cc1 (stereo not drawn) | -90
Cl.NC(CC1CCCC1)c1ccccc1 (stereo not drawn) | 67
O[C@H]1CC[C@@H](Cc2cc(-c3ccccc3)on2)O[C@@H]1CNCC1CC1 | 37.66
CCOC(=O)N1CCN(c2nc(CCN)nc3sc(C)c(C)c23)CC1 | 65.93

SMILES | Percent Effect [%]
Cc1ccc(-c2nc(CNC(C)CCO)[nH]c2-c2ccccn2)cc1 (stereo not drawn) | 85.22
Cc1ccoc1C(=O)NC1CCN(Cc2ccccc2F)CC1 | -117.1
CSCCC(=O)NCc1cc2n(n1)CCCN(C1CCCCC1)C2 | -96.84
CCc1cnc(N2C[C@@H]3[C@@H](C(=O)N(C)C)CCS(=O)(=O)[C@@H]3C2)nc1 | -56.54
O=C(O)C(F)(F)F.O=C(O)C(F)(F)F.O=C(O)C(F)(F)F.c1cnc(N2CCC3(CCN(Cc4cccnc4)CC3)CC2)nc1 | -79.89
CN1CC(=O)N(c2ccccc2)CC12CCN(CCO)C2.O=C(O)C(F)(F)F.O=C(O)C(F)(F)F (stereo not drawn) | -19.33
COCCO[C@@H]1CCN(C(=O)c2occc2C)[C@H]1Cc1cnn(C)c1 | -35.95
O=C(O)C(F)(F)F.O=S(=O)(C1CC1)N1CCC2(CCCN(c3ncccn3)C2)C1 (stereo not drawn) | -10.57
CNS(=O)(=O)c1cccc(C(C)NCc2cccc(C)c2C)c1 (stereo not drawn) | 68.88
COc1c(C)cnc(CNC(=O)c2cnc3onc(C)c3c2)c1C | -29.67
CCNc1nc(C)c(C(=O)N(C)Cc2nc(CC)no2)s1 | -30.42
Cc1ccc(-c2cc(C(=O)NCCCc3csc(N)n3)[nH]n2)o1 | 18.73
COCCN1CCC2(CC1)CC(OCC1CC1)c1ccc(C)cc12 (stereo not drawn) | 40.12
O=C(C1CCCCC1)N1CCC2(CCCN2CC2CC2)CC1.O=C(O)C(F)(F)F | -22.84
Cc1ccc(-c2n[nH]cc2CNCC2CCS(=O)(=O)C2)o1 (stereo not drawn) | -9.681
CCC(CNC1CCN(C(=O)N(C)C)CC1)Oc1ccccc1C (stereo not drawn) | 72.22
NC(=O)NCC1CCCCN1C(=O)c1cc(F)cc(F)c1 (stereo not drawn) | -156.9
CC(NCC1(N(C)C)CCOCC1)c1ccc(SC(F)F)cc1 (stereo not drawn) | 51.19
CN(Cc1nc2ccccc2c(=O)[nH]1)C[C@@H]1CCCN2CCCC[C@H]12 | -16.14
Cc1ccc(NC(=O)Nc2cnc(N3CCN(C)CC3)nc2)cc1 | 58.27
CCc1nnnn1Cc1csc(N(C)C(C)=O)n1 | -54.02
NC1(C(=O)NCC2CCCN(Cc3ccccc3F)C2)CCCC1 (stereo not drawn) | 85.42
CC(C)N(CCNC(=O)c1[nH]nc2ccc(I)cc12)C(C)C | 86.77
CC(C)C(NC(=O)NCCNc1ccccn1)c1cccs1 (stereo not drawn) | 11.18
COC(C)(C)C(=O)NCC1CCN(Cc2cc3ccccc3[nH]2)C1 (stereo not drawn) | -53.37

SMILES | Percent Effect [%]
CCC(Nc1nc(C)nc2onc(C)c12)c1cccs1 (stereo not drawn) | 19.14
Cc1c(C(=O)NCC2CCN(C)C2)n(C)c2c(C)cccc12 (stereo not drawn) | 8.044
COC(=O)CCC(=O)N1CCC2(CN(Cc3cccc(Cl)c3)C2)C1 | -43.68
COc1ccncc1NCc1ccsc1 | -36.48
Cc1nccn1-c1ccc(C(C)NCCC(C)C)cc1 (stereo not drawn) | 48.4
O=C(COCCc1ccccc1)N1CCCC(n2cncn2)C1 (stereo not drawn) | -37.64
CN(C)[C@@H]1CCN(S(C)(=O)=O)[C@H]1Cc1ccccc1 | 16.37
FC1(F)CCNCC12CCN(c1cccnc1)C2.O=C(O)C(F)(F)F.O=C(O)C(F)(F)F (stereo not drawn) | 64.81
OCCOc1ccccc1CN1CCCC(O)(CO)C1 (stereo not drawn) | -48.41
CCCSc1nn(CCN(C)C)c2nc3sc(C)c(CC)c3c(=O)n12 | 46.83
Cc1sc2nc(CCN)nc(N3CCC(N4CCCC4)CC3)c2c1C | 84.16
COc1cccc(CN2CCCC2Cn2nc(C)nc2C)c1 (stereo not drawn) | -44.63
CCn1nc(C)c2nc(C(C)C)nc(NCc3ccccn3)c21 | 36.29
Cc1nc(C)n(CC2CCCN2CC(=O)Nc2cccnc2)n1 (stereo not drawn) | -55.47
CCn1nc2c(cc1=O)CN(c1ncnc3sccc13)CC2 | 2.158
O=C1NC(c2ccccc2)=N[C@@]12CC[C@@H]1CN(Cc3ccoc3)C[C@@H]12 | 57.5
COCCN(C)C(=O)NCCc1coc(-c2ccc(C)cc2)n1 | -79.36
CO[C@@H]1CCN(c2ncc(F)cn2)[C@@H]2CN(Cc3cccnc3)C[C@@H]21.O=C(O)C(F)(F)F.O=C(O)C(F)(F)F.O=C(O)C(F)(F)F | -59.6
CCC(=O)N1CCC2(C=C(C(=O)N(C)C)c3ccccc32)CC1 | -96.59
COc1cc(N2CC[C@@H]3O[C@@H](C(=O)NCCN(C)C)C[C@@H]32)ncn1 | -52.73
Cn1cc(N2CC3(CCN(Cc4ccccc4)CC3)OCC2=O)cn1.O=C(O)C(F)(F)F | -75.76
Cc1cc(S(C)(=O)=O)c(C)c(S(=O)(=O)N2CCCCCC2)c1 | -98.91
CS(=O)(=O)CCOc1nc(-c2ccccc2Cl)no1 | -35.46
